Where “and” joins values, the source holds several entries; their conditions need not be identical. Identical values can stand only once. Inconclusive results are not listed. Where a structure was tested more than once in an assay, its records may differ in their call. Calls of active or inactive are those of the source. Rule for the calls, unless noted: active = hit-call score of the fitted dose curve at least 0.9, where 1 is the maximum; inconclusive = response in the unintended direction; inactive = score below 0.9.

Assay [1] has as its target Estrogen receptor (Homo sapiens) (UniProt P03372). Put plainly: OT_ERa_GFPERaERE_0480: Odyssey Thera (OT) 8-hour HeLa Transcription Induction Assay for Estrogen Receptor (AID 2283381; active = hit-call score of the fitted dose curve at least 0.9, where 1 is the maximum; inactive = score below 0.9). In outline:
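GFP-ERE reporter, HeLa, 8 h exposure. Readout: fluorescence microscopy, high-content image analysis. Fit direction positive vs DMSO negative control.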

Assay [2] shares this target. Put plainly: OT_ERa_GFPERaERE_0120: Odyssey Thera (OT) 2-hour HeLa Transcription Induction Assay for Estrogen Receptor (AID 2283382). In outline: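 Fluorescence microscopy read-out: inducible fluorescent protein reporter in HeLa cells, imaged 2 h post-dose. Signal increase over DMSO negative control fitted as single primary endpoint via high content image analysis.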

Assay [3] deals with Bile acid receptor (Homo sapiens) (UniProt Q96RI1). Put plainly: OT_FXR_FXRSRC1_0480: Odyssey Thera (OT) 8-hour HEK293T Protein-Complementation Assay for Farnesoid X receptor/SRC-1 Co-activator (AID 2283383). In outline: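 Fluorescence intensity read-out, 8 h post-dose, HEK293T protein-fragment complementation; FXR bait and SRC-1 prey each linked to reporter fragments. Activity scored as signal increase over DMSO negative control.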
Sequence of Bile acid receptor (Homo sapiens) (Q96RI1 whole entry, looked up, the tested form may be a part): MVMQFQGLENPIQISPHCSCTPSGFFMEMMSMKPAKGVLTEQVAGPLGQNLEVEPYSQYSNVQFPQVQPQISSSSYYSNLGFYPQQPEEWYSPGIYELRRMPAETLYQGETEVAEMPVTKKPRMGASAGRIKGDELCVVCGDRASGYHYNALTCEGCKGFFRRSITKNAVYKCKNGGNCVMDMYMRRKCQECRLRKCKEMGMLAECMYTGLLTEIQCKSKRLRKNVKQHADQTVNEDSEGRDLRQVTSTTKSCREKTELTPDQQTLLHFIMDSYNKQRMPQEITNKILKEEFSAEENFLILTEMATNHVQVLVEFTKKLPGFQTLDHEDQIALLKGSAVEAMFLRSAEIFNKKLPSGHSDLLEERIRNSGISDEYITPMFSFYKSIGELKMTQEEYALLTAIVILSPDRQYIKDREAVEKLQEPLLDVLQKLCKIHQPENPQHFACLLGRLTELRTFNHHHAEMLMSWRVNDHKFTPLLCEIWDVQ

For assay [4] the target is unchanged. The experiment in a line: OT_FXR_FXRSRC1_1440: Odyssey Thera (OT) 24-hour HEK293T Protein-Complementation Assay for Farnesoid X receptor/SRC-1 Co-activator (AID 2283384). In outline:
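Fluorescence readout, 24 h post-dose, HEK293T; FXR and SRC-1 fused to complementary reporter fragments, association reconstitutes signal. Positive-direction fit vs DMSO baseline.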

Assay [5] deals with Retinoic acid receptor RXR-alpha (Homo sapiens) (UniProt P19793). Put plainly: OT_NURR1_NURR1RXRa_0480: Odyssey Thera (OT) 8-hour HEK293T Protein Complementation Assay for Nurr1/retinoid X receptor (RXR) (AID 2283385). In outline: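 Read-out: fluorescence from protein-fragment complementation between Nurr1 and RXRα in human HEK293T cells, 8 h after dosing. DMSO served as negative control; increased signal counted as activity.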
Sequence of Retinoic acid receptor RXR-alpha (Homo sapiens) (P19793 whole entry, looked up, the tested form may be a part): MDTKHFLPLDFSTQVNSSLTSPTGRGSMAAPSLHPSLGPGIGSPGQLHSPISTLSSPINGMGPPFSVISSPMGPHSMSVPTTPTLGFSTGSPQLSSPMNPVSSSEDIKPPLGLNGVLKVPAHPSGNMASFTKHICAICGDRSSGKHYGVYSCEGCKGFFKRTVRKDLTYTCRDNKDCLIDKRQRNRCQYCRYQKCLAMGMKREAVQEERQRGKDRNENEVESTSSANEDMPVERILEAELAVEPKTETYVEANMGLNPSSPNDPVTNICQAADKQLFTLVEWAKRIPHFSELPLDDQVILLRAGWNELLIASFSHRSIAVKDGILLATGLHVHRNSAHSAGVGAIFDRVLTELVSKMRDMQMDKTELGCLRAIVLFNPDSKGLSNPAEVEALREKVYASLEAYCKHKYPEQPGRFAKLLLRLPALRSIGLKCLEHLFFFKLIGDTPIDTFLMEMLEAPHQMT

The target is the same in assay [6]. Put plainly: OT_NURR1_NURR1RXRa_1440: Odyssey Thera (OT) 24-hour HEK293T Protein Complementation Assay for Nurr1/retinoid X receptor (RXR) (AID 2283386). In a few lines:
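Fluorescence PCA read-out; HEK293T; 24 h post-dose; bait/prey fused to reporter fragments; gain-of-signal fit vs DMSO negative control.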

Assay [7] addresses Peroxisome proliferator-activated receptor gamma (Homo sapiens) (UniProt P37231). Put plainly: OT_PPARg_PPARgSRC1_0480: Odyssey Thera (OT) 8-hour Protein-Complementation Assay for Peroxisome Proliferator-activated Receptor Gamma / SRC-1 Co-activator (AID 2283387). In a few lines:
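HEK293T transiently transfected with PPARg and SRC-1 fused to Venus YFP fragments, compounds 8 h at 37C. Fixed, Draq5-stained cells imaged; nuclear/cytoplasmic 488 nm fluorescence ratio over at least 350 cells per image; gain fitted versus DMSO.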

For assay [8] the target is unchanged. Put plainly: OT_PPARg_PPARgSRC1_1440: Odyssey Thera (OT) 24-hour Protein-Complementation Assay for Peroxisome Proliferator-activated Receptor Gamma/ SRC-1 Co-activator (AID 2283388). In a few lines:
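HEK293T transiently transfected with PPARg/SRC-1 split-Venus YFP fusions 48 h before dosing, then treated 24 h at 37C. Fixed cells imaged; nuclear/cytoplasmic 488 nm fluorescence ratio, gain of signal versus DMSO.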

A short description of assay [9]: CEETOX_H295R_11DCORT: CeeTox H295R High-throughput Steroidogenesis Assay for 11-Deoxycortisol (11DCORT) (AID 2283432; active = hit-call score of the fitted dose curve at least 0.9, where 1 is the maximum; inactive = score below 0.9;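 for AC50: 11-deoxycortisol secreted into the medium measured by LC-MS/MS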). The note with it: actives raise or lower the signal. In outline: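 H295R cells prestimulated 48 h with 10 uM forskolin, then exposed 48 h to chemical in 0.1% DMSO. 11-Deoxycortisol in medium quantified by HPLC-MS/MS after MTBE extraction; bidirectional fit versus DMSO. MTT viability read in same wells.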

Assay [10] can be described thus: CEETOX_H295R_OHPREG: CeeTox H295R High-throughput Steroidogenesis Assay for OH-Pregnenolone (OHPREG) (AID 2283434; active = hit-call score of the fitted dose curve at least 0.9, where 1 is the maximum; inactive = score below 0.9). The following applies: actives raise or lower the signal. In a few lines: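 Readout: HPLC-MS/MS of 17alpha-hydroxypregnenolone in medium after 48 h chemical exposure of H295R cells pretreated with forskolin. Values fitted bidirectionally relative to DMSO; chemicals reducing viability to 20–70% were retested after 10-fold dilution.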

A short description of assay [11]: CEETOX_H295R_OHPROG: CeeTox H295R High-throughput Steroidogenesis Assay for OH-Progesterone (OHPROG) (AID 2283435; active = hit-call score of the fitted dose curve at least 0.9, where 1 is the maximum; inactive = score below 0.9;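 for AC50: 17alpha-hydroxyprogesterone secreted into medium measured by HPLC-MS/MS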). The following applies: actives raise or lower the signal. In a few lines: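 HPLC-MS/MS quantification of 17alpha-hydroxyprogesterone secreted by H295R cells after 48 h chemical exposure, following 48 h 10 uM forskolin prestimulation. Gain or loss of signal fitted relative to DMSO. Viability checked by MTT in the same wells.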

Assay [12] is described as follows: CEETOX_H295R_ANDR: CeeTox H295R High-throughput Steroidogenesis Assay for Androstenedione (ANDR) (AID 2283436; active = hit-call score of the fitted dose curve at least 0.9, where 1 is the maximum; inactive = score below 0.9;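 note: human H295R adrenal cells exposed for 48 h with androstenedione measured in medium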). The following applies: actives raise or lower the signal. In a few lines:
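Steroidogenesis in H295R adrenal cells after 48 h dosing; androstenedione quantified by LC-MS/MS, with DMSO as negative control and baseline for bidirectional curve fitting.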

A short description of assay [13]: CEETOX_H295R_CORTISOL: CeeTox H295R High-throughput Steroidogenesis Assay for Cortisol (AID 2283438; active = hit-call score of the fitted dose curve at least 0.9, where 1 is the maximum; inactive = score below 0.9;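 note: cortisol secreted into medium quantified by LC-MS/MS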). The following applies: actives raise or lower the signal. In a few lines:
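Read-out: cortisol in culture medium by reverse-phase C18 HPLC with ESI-positive tandem MS, after MTBE liquid-liquid extraction. Cells: human adrenal H295R, forskolin-primed (10 uM, 48 h) before 48 h chemical exposure in 0.1% DMSO.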

Assay [14] in a line: CEETOX_H295R_DOC: CeeTox H295R High-throughput Steroidogenesis Assay for DOC (AID 2283439; active = hit-call score of the fitted dose curve at least 0.9, where 1 is the maximum; inactive = score below 0.9). The note with it: actives raise or lower the signal. In a few lines: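 Human adrenocortical H295R cells, passages up to 10, received 10 uM forskolin for 48 h before chemical addition. After another 48 h exposure in 0.1% DMSO, secreted DOC was measured by LC-MS/MS, with gain or loss fitted against DMSO controls.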

The nature of assay [15]: CEETOX_H295R_ESTRADIOL: CeeTox H295R High-throughput Steroidogenesis Assay for Estradiol (AID 2283440; active = hit-call score of the fitted dose curve at least 0.9, where 1 is the maximum; inactive = score below 0.9;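 note: estradiol secreted into medium quantified by LC-MS/MS after dansyl derivatisation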). The note with it: actives raise or lower the signal. In outline: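 H295R cells pre-stimulated 48 h with 10 uM forskolin, then exposed 48 h to chemical in 0.1% DMSO. Medium estradiol quantified by MTBE extraction, dansyl derivatisation and HPLC-MS/MS; bidirectional fit versus DMSO; MTT viability required >/=70%.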

The nature of assay [16]: CEETOX_H295R_ESTRONE: CeeTox H295R High-throughput Steroidogenesis Assay for Estrone (AID 2283441; active = hit-call score of the fitted dose curve at least 0.9, where 1 is the maximum; inactive = score below 0.9;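 note: estrone secreted into medium measured by LC-MS/MS after dansyl derivatization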). The note with it: actives raise or lower the signal. In a few lines:
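Forskolin-stimulated H295R cells are treated 48 h with chemical, and estrone in the medium is measured by LC-MS/MS. Activity is fitted in both directions relative to DMSO controls, with chemicals diluted until MTT viability reaches at least 70%.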

Assay [17] in a line: CEETOX_H295R_PROG: CeeTox H295R High-throughput Steroidogenesis Assay for Progesterone (PROG) (AID 2283442; active = hit-call score of the fitted dose curve at least 0.9, where 1 is the maximum; inactive = score below 0.9). The following applies: actives raise or lower the signal. In a few lines:
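H295R adrenal cells prestimulated 48 h with 10 uM forskolin, then exposed 48 h to test chemical in 0.1% DMSO. Progesterone in medium quantified by HPLC-MS/MS after MTBE extraction; viability checked by MTT in same wells.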

Read-out in assay [18]: Tumor necrosis factor receptor superfamily member 6 (Homo sapiens) (UniProt P25445)
The experiment in a line: LTEA_HepaRG_FAS: Life Technologies and Expression Analysis (LTEA) Assay for Fas cell surface death receptor (FAS) using HepaRG (AID 2283447; active = hit-call score of the fitted dose curve at least 0.9, where 1 is the maximum; inactive = score below 0.9). The following applies: mRNA level, 48 h; actives raise or lower the signal. In a few lines:
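Differentiated human HepaRG cells, pre-cultured 48 h, were exposed in duplicate for 48 h to 8-point half-log concentrations (top 100 uM, 0.5% DMSO) in serum-free induction medium; FAS mRNA measured by qRT-PCR, normalized to ACTB/GAPDH/POLR2A, bidirectional fit versus DMSO.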

Read-out in assay [19]: Fatty acid synthase (Homo sapiens) (UniProt P49327)
Put plainly: LTEA_HepaRG_FASN: Life Technologies and Expression Analysis (LTEA) Assay for Fatty Acid Synthase (FASN) using HepaRG (AID 2283448; active = hit-call score of the fitted dose curve at least 0.9, where 1 is the maximum; inactive = score below 0.9). The note with it: mRNA level, 48 h; actives raise or lower the signal. In outline: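 HepaRG, 48 h exposure, 8-pt half-log series top 100 uM, 0.5% DMSO vehicle, duplicates. Readout: FASN transcript by Fluidigm qRT-PCR; housekeeping-normalized; bidirectional curve fit vs DMSO baseline.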

Read-out in assay [20]: Cyclin D2 (CCND2), CCND2 (gene 894)
The experiment in a line: LTEA_HepaRG_CCND2: Life Technologies and Expression Analysis (LTEA) Assay for Cyclin D2 (CCND2) using HepaRG (AID 2283449; active = hit-call score of the fitted dose curve at least 0.9, where 1 is the maximum; inactive = score below 0.9;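 note: CCND2 transcript measured by TaqMan qRT-PCR and normalised to three housekeeping genes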). The following applies: mRNA level, 48 h; actives raise or lower the signal. In a few lines:
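In this HepaRG study, an eight-point concentration series (max 100 uM, 0.5% DMSO) is applied for 48 h. CCND2 mRNA change is derived by qRT-PCR normalised to ACTB, GAPDH and POLR2A.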

Sequence of Fatty acid synthase (Homo sapiens) (P49327 whole entry, looked up): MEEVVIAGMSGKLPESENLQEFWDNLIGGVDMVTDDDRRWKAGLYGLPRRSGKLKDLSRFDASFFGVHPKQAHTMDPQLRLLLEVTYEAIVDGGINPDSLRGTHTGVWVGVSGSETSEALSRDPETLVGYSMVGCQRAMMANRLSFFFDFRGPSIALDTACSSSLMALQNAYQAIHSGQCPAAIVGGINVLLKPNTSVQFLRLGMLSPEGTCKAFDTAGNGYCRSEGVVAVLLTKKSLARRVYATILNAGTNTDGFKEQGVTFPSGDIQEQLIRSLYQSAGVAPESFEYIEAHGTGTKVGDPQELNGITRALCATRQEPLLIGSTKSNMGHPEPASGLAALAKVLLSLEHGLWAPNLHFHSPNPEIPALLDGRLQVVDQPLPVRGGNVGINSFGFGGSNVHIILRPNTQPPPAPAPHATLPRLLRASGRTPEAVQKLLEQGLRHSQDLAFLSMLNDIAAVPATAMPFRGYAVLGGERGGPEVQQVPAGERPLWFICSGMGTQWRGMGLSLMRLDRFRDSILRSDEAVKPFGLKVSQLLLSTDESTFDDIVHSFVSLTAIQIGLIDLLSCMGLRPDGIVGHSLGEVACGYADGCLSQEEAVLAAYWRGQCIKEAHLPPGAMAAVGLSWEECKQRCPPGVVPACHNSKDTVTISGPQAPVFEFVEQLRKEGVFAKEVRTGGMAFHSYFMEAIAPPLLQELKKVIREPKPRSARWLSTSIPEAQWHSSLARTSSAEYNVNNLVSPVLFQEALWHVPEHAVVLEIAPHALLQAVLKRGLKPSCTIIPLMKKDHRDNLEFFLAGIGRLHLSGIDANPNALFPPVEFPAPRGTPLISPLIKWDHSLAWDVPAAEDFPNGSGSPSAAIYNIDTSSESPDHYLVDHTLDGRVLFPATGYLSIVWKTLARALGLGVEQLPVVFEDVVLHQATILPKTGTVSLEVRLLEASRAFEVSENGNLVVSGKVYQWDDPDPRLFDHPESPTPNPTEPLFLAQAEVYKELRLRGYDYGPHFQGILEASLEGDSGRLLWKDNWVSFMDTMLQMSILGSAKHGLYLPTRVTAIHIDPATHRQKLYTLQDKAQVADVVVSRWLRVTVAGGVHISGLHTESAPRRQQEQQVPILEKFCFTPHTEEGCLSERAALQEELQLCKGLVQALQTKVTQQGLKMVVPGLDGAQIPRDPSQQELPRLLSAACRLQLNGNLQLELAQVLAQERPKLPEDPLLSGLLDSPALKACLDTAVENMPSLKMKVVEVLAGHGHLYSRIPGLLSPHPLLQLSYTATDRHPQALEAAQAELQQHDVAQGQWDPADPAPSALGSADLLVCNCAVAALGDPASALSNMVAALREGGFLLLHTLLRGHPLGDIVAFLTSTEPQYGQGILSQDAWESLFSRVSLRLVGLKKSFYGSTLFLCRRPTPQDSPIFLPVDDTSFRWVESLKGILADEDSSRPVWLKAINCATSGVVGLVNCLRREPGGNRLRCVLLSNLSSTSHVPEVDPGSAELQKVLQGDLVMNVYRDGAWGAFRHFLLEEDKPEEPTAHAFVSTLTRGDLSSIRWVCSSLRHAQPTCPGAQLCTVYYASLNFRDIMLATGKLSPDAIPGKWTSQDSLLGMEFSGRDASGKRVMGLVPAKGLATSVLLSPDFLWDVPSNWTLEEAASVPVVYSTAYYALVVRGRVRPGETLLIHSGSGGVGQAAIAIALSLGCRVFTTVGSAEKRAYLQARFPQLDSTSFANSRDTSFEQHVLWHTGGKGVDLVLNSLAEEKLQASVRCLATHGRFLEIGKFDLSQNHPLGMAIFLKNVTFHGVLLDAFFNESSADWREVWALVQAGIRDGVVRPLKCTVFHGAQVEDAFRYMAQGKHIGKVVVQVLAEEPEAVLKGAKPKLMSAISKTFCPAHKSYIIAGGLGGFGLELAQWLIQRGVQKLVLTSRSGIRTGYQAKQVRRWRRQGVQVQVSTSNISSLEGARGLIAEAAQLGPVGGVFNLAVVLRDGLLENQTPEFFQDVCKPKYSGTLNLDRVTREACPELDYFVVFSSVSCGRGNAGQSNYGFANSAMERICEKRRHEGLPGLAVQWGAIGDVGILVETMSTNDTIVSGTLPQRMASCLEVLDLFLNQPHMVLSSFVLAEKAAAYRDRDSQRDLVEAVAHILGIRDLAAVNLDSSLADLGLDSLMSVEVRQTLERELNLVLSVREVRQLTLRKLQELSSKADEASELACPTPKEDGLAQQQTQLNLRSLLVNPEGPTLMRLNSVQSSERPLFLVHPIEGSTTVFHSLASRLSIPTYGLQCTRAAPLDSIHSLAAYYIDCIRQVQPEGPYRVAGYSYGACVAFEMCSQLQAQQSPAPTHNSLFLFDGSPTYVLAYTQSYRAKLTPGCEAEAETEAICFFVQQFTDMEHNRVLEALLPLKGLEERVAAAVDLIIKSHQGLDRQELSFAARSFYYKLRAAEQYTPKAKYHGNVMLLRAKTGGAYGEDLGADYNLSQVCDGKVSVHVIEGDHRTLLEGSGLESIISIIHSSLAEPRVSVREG
Sequence of Peroxisome proliferator-activated receptor gamma (Homo sapiens) (P37231 whole entry, looked up, the tested form may be a part): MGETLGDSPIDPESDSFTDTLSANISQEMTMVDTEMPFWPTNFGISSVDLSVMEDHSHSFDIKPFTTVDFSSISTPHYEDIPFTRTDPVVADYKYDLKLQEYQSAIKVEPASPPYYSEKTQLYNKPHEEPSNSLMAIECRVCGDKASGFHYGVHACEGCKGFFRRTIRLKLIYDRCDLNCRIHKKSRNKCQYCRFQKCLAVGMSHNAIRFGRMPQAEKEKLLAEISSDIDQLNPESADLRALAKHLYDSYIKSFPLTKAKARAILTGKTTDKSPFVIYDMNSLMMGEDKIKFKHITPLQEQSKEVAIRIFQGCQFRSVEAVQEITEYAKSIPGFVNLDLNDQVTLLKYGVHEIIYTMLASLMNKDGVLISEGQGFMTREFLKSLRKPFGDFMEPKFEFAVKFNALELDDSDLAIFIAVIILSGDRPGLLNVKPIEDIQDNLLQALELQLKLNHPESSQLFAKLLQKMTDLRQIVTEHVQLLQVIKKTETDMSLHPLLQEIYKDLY
Sequence of Estrogen receptor (Homo sapiens) (P03372 whole entry, looked up): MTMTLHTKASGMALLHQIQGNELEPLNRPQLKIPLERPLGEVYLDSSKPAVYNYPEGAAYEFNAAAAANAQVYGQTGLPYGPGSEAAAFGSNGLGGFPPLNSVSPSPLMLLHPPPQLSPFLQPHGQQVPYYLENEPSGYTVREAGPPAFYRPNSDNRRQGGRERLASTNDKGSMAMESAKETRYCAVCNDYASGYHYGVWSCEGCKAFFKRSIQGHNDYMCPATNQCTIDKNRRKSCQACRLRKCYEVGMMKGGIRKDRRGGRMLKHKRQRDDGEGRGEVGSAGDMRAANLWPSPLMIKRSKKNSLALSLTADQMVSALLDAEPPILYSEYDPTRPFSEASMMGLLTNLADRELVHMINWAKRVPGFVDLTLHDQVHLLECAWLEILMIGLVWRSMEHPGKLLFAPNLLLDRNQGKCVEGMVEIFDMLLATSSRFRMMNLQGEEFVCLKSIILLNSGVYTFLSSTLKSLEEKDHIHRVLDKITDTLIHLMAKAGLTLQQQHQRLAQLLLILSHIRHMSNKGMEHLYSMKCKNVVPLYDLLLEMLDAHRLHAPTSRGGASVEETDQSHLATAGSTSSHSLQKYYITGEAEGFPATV

`O=[N+]([O-])/N=C1\NCCN1Cc1ccc(Cl)nc1`: the outcome in [1], in assay [2], in [3], in [4], in [5] and in assay [6] was inactive. For the same molecule, the call in assay [7], in assay [8], in assay [9], in assay [10], in [11] and in assay [12] was inactive. The outcome in [13], in assay [14], in assay [15], in [16], in assay [17] and in assay [18] was inactive. Besides, the outcome in assay [20] was inactive. In addition, in assay [19], the AC50 (as a rule, the concentration at which the activity in the assay is half-maximal) is 20.6 µM (active).
Consider `CN1CSC(=S)N(C)C1`, for which the molecule was classed as inactive in assay [1], in assay [2], in assay [3], in assay [4], in assay [7] and in assay [8]. In addition, the call in [18], in [19] and in assay [20] was inactive.
`CCC(C)(C)C(=O)OC1=C(c2ccc(Cl)cc2Cl)C(=O)OC12CCCCC2`: the result in [1], in assay [2], in [5], in assay [7], in [10] and in assay [12] was inactive. The result in assay [13], in assay [15], in assay [16], in assay [18] and in assay [20] was inactive. Also, the AC50 in [3] is 47.5 µM (active); in assay [4], 41 µM (active); in assay [6] it was 33 µM (active) and 70.8 µM (active); in assay [7] it was 16 µM (active); in assay [8], 38.7 µM (active) and 50 µM (active); in [9], 1.11 µM (active). For the same molecule, the AC50 was 2.29 µM (active) in assay [11], 0.739 µM (active) in assay [14], 0.593 µM (active) in [17] and 15.1 µM (active) in assay [19].
For the molecule `CC[C@H](C)[C@H]1O[C@]2(C=C[C@@H]1C)C[C@@H]1C[C@@H](C/C=C(\C)[C@@H](O[C@H]3C[C@H](OC)[C@@H](O[C@H]4C[C@H](OC)[C@@H](O)[C@H](C)O4)[C@H](C)O3)[C@@H](C)/C=C/C=C3\CO[C@@H]4[C@H](O)C(C)=C[C@@H](C(=O)O1)[C@]34O)O2` (tested in a mixture with another compound), the molecule was called inactive in [1], in [2], in assay [5], in assay [6], in assay [7] and in assay [8]. The call in assay [9], in assay [10], in assay [11], in [13], in assay [14] and in [17] was inactive. Besides, the half-maximal activity concentration (AC50) was 7.4 µM (active) in assay [5], 9.87 µM (active) in assay [6] and 11.4 µM (active) in [19].
As to `O=S1OCC2C(CO1)C1(Cl)C(Cl)=C(Cl)C2(Cl)C1(Cl)Cl` (configuration not stated), the result in assay [1], in assay [2], in assay [7], in assay [8], in [18] and in assay [19] was inactive. Besides, in [3], the concentration at half-maximal activity (AC50) was 39.2 µM (active).

For the origin of these results see PubChem BioAssay (EPA / NIEHS).
